The campaign covered roughly 69,000 compounds. About 8,600 (12%) showed an effect of 50% or more. The sample as a whole holds a higher share of strong results than the screen did.

Here are results for 68 molecules from ChEMBL document CHEMBL4513216, “Probing the Open Global Health Chemical Diversity Library for Multistage-Active Starting Points for Next-Generation Antimalarials” (ACS Infect Dis, 2020).

The assay has as its system Plasmodium berghei. The experiment in a line: Screen against P. berghei liver stage (PbLuc), transformed with Luciferase, at 10uM. Type of assay: functional, HepG2. Conditions: tested at 10 uM.
Take `CN(Cc1ccccn1)C1CCCN(Cc2noc(C3CC3)n2)C1` (stereo not drawn): the INHIBITION is on record as 16.9%.

For `O=C(O)c1ccn(-c2ccccc2NS(=O)(=O)c2cccc(Cl)c2F)n1`, the INHIBITION was determined as 32.9%.

Consider `CCNC(=O)Nc1ccc(N2CCC(OC)CC2)c(C(F)(F)F)c1`, for which the INHIBITION worked out at 89.6%.

As for `O=C([C@@H]1COC[C@H]2CN(CC3CCCC3)C[C@H]21)N1CCOCC1`, the INHIBITION amounted to 65.9%.

Turning to `CCn1c(C)nnc1SCCNc1nc(C)nc2c1cnn2C`, the INHIBITION is 26.7%.

In the case of `CCN1CC(=O)c2sc(NC(C)C)nc2C1`, the INHIBITION came to 23.4%.

As for `CC(C)(C)C(=O)N1CC[C@@H]2[C@H](CC1)N(S(C)(=O)=O)CCS2(=O)=O`, the INHIBITION is recorded as 37.1%.

With `CC(C)NC(=O)[C@@H]1CN(Cc2nccs2)C[C@H]2OCC[C@H]21`, the INHIBITION is given as 71.1%.

As for `CC1CCCN(C(=O)CCc2cccnc2)C1` (stereo not drawn), the INHIBITION is 20.9%.

Turning to `CCn1c(=O)c2sccc2n(CC(=O)Nc2cccc(Cl)c2)c1=O`, the INHIBITION is listed as 33.3%.

Turning to `c1cnc(N2CCN(CCn3ccnc3-c3ccncc3)CC2)nc1`, the INHIBITION is 50.5%.

As to `Cc1cncc(NC(=O)c2ccc(CN3CCCC(C(N)=O)C3)cc2)c1` (stereo not drawn), the INHIBITION worked out at 23%.

On to `COCC1CN(C(=O)c2ccccn2)Cc2nccn2C1` (stereo not drawn), for which the INHIBITION is reported as 11.5%.

On to `Cc1nc[nH]c1CN1CCn2nc(CN3Cc4ccccc4C3)cc2C1`, for which the INHIBITION stood at 22.8%.

On to `O=S(=O)(Cc1ccon1)N1CCN(c2ccncc2Cl)CC1`, for which the INHIBITION was determined as 38.9%.

For `CN(C)C(=O)N1CC2(CCN(CC3CC3)CC2)c2cc(F)ccc21`, the INHIBITION is -13.4%.

As for `Cc1cnc(N2CC[C@@H]3O[C@H](COCc4ccccn4)CC[C@@H]32)nc1`, the INHIBITION was 5.44%.

Turning to `O=C(NCCc1nccs1)[C@H](c1ccccc1)n1cnnn1`, the INHIBITION was found to be -20.8%.

Consider `CCc1nc(CN(C)C2CCN(CCc3ccncc3)C2)no1` (stereo not drawn), for which the INHIBITION amounted to -12.2%.

As for `COCCN1CCN(C=C2NN=C(c3occc3C)O2)CC1`, the INHIBITION was determined as 43.4%.

Turning to `O=C(c1cscn1)N1CCC[C@]2(C[C@@H](OCC3CC3)CO2)C1`, the INHIBITION is recorded as 36.9%.

With `CS(=O)(=O)N1CCCn2nc(CNc3cc(C#N)ccn3)cc2C1`, the INHIBITION was 23%.

In the case of `O=C(Nc1cc(C(F)(F)F)c[nH]c1=O)C1CCNCC1`, the INHIBITION is given as 11.9%.

For `COCCn1c2c(ccc1=O)CCN(C(=O)Cc1cccs1)CC2`, the INHIBITION worked out at -14.2%.

Turning to `Cc1ccnc(NC(=O)C2CCN(CCCn3ccnc3)CC2)c1`, the INHIBITION came to 61.9%.

On to `CN1CC[C@@H]2[C@@H]1CCN2Cc1ccc2c(c1)OCO2`, for which the INHIBITION turned out to be 35.8%.

Consider `COCc1ncn(Cc2nc(-c3ccc(OC)cc3F)oc2C)n1`, for which the INHIBITION turned out to be 8.86%.

In the case of `CCOc1ccc(C(=O)N2CCN(c3nccn3C)CC2)cc1`, the INHIBITION is listed as 14.3%.

For `CN(C)CCCC(=O)N1C[C@@H]2CC[C@H]1CN(Cc1ccccc1)C2`, the INHIBITION was found to be 11.2%.

With `CC(C)CNC(=O)c1c(-n2cnnn2)sc2c1CCCC2`, the INHIBITION worked out at 68.1%.

Take `CN(Cc1ccccc1)CC(O)Cn1cnc2c(Cl)cc(Cl)cc2c1=O` (stereo not drawn): the INHIBITION is reported as 27.433%.

Take `O=C1CC(c2ccc(O)cc2)c2c(c(C(=O)O)cn2-c2ccccc2)N1` (stereo not drawn): the INHIBITION is recorded as 25.2%.

As to `CCc1nc(C2CCCN2C(=O)c2csc(NC(C)=O)n2)no1` (stereo not drawn), the INHIBITION was found to be -17%.

In the case of `O=C(NCCNC1CCCCC1)c1cccs1`, the INHIBITION is listed as -2.11%.

As to `O=C(Cc1c(F)cccc1Cl)NC1CCCCNC1=O` (stereo not drawn), the INHIBITION is reported as -1.85%.

Take `CCOC(=O)C1(Cc2ccc(Cl)cc2)CCN(Cc2ncc[nH]2)CC1`: the INHIBITION stood at 82.1%.

As to `Cn1cc(C2CCCN2C(=O)c2ccc(NC3CC3)nc2)cn1` (stereo not drawn), the INHIBITION is reported as 22.25%.

Consider `CN1CCC(n2nc(CC3CC3)nc2-c2ccc(F)cc2Cl)CC1`, for which the INHIBITION stood at 34.9%.

For `Cc1nccc(N2CCC(=O)N(CC3CC3)C(C(C)C)C2)n1` (stereo not drawn), the INHIBITION was 27.2%.

As for `O=C(Cc1cccnc1)N1CCC2(CC1)CCN(C1CCOC1)C2` (stereo not drawn), the INHIBITION was 53.4%.

For `CC(C)(C)OC(=O)N1CC(=O)N(CCc2ccccc2)CC(O)C1` (stereo not drawn), the INHIBITION is 9.36%.

As for `O=C1CC[C@@H]2[C@@H](CCN2C(=O)C2CCOCC2)N1CC1CC1`, the INHIBITION came out at 18.5%.

`Cc1ccc(C(=O)NS(=O)(=O)c2cc(F)ccc2F)c(=O)[nH]1`: the INHIBITION came to -1.14%.

In the case of `NCC1CCCCN1C(=O)Cc1cccc(Cl)c1` (stereo not drawn), the INHIBITION turned out to be 19%.

With `COCC(=O)N1CC[C@H]2N(C)CC[C@@]2(C(=O)Nc2ccccc2)CC1`, the INHIBITION came out at 3.25%.

As for `Cc1nsc(N2CCN(CC(=O)NCc3cccnc3)CC2)n1`, the INHIBITION amounted to -101%.

Consider `CN(Cc1ccc(F)cc1)C(=O)Nc1cccnc1N1CCCC1`, for which the INHIBITION was determined as -2.33%.

Take `CC(C)(O)CN1CCN(C(=O)COCc2ccccc2Cl)CC1`: the INHIBITION is on record as 23.1%.

On to `O=C(CN1CCCC1c1nc2cc(F)ccc2[nH]1)NCc1ccccn1` (stereo not drawn), for which the INHIBITION stood at 50.1%.

On to `O=C(Cc1ccccc1)N1CCC2(CC1)CC(Nc1cnccn1)CO2` (stereo not drawn), for which the INHIBITION is listed as 31.5%.

As for `O=C(CSc1ccccn1)NCc1ccc2c(c1)CCC(=O)N2`, the INHIBITION came to 35%.

In the case of `Cc1cccc(CN2CC3(CCN(C(N)=O)CC3)OCC2=O)n1`, the INHIBITION is on record as 7.53%.

On to `CCN(CC)S(=O)(=O)N1CC[C@H](c2ccccc2)[C@@H]2[C@H]1CCCCN2C`, for which the INHIBITION was determined as 73.1%.

As for `c1cc(CN2CCC(c3ccc4c(c3)OCO4)CC2)ccn1`, the INHIBITION turned out to be 12.515%.

As for `O=C(O)c1csc(NCCc2ccccc2)n1`, the INHIBITION is 34.2%.

For `CN1CCC(N(C)C(=O)Nc2ccc(Cl)cc2)CC1`, the INHIBITION is on record as -5.64%.

For `Cc1ccc(C(=O)N2CCC3(CCCCC3)C2)c(=O)[nH]1`, the INHIBITION is 21.7%.

`CN1C(=O)[C@@H]2CC[C@H]1CN(C(=O)c1csc(Cc3ccccc3)n1)C2`: the INHIBITION is recorded as 35.3%.

As for `COCc1nc(C(=O)N2CCCC(n3ccnc3C(C)C)C2)cs1` (stereo not drawn), the INHIBITION was 19.5%.

For `O=C(Cc1ccc(F)cc1)N1CCn2c(Cn3cncn3)cnc2C1`, the INHIBITION is on record as 57.9%.

In the case of `CC(=O)N1CC(=O)N(c2cnn(C)c2)CC12CCN(Cc1cccs1)C2` (stereo not drawn), the INHIBITION is listed as 6.27%.

As for `c1ccc(NCc2cn3c(n2)CN(Cc2cccnc2)CC3)nc1`, the INHIBITION is on record as 38.7%.

Take `N#Cc1cccc(CN2CC3(CCCCN3c3cccnc3)CC2=O)c1` (stereo not drawn): the INHIBITION came out at 57.1%.

As for `O=C(c1cccs1)N1CC[C@@H]2CN(C3CCOCC3)CCO[C@@H]2C1`, the INHIBITION is on record as 45.7%.

Regarding `COCCN1CCC(CN(CC2CCCO2)C(=O)CNC(C)=O)CC1` (stereo not drawn), the INHIBITION is listed as 50.2%.

Consider `CS(=O)(=O)N1CCC(Nc2ccc(C#N)c(C(F)(F)F)c2)CC1`, for which the INHIBITION is -11.7%.

As for `O=C(NCC(=O)N1CCCC1Cc1cccc(F)c1)C1CCCC1` (stereo not drawn), the INHIBITION was determined as 7.19%.

As for `CCN1CCN(c2ncc(-c3cc(C)no3)c(-c3ccoc3C)n2)CC1`, the INHIBITION is reported as 48.9%.
